DT40 TDP1 no CPT – qHTS for Inhibitors of human tyrosyl-DNA phosphodiesterase 1 (TDP1): qHTS in cells in absence of CPT; DT40 Tdp1-/- hTDP1 cells, no CPT, ATP luminescence, 48 h; Potency, µM (highest dose often 46.2 µM), actives largely listed as inhibitors; 420,000 tested, 15% active; AID 686978, 2013; further: nearly all actives have a fitted effect of over 55% in size
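Chicken DT40 Tdp1-/- cells stably complemented with human TDP1 were seeded at 400 cells/well with DMSO in place of 20 nM camptothecin. After compound pinning, cells grew at least 48 hr at 37 °C; viability read by CellTiter-Glo luminescence.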
HT1080NT lethal – kills 2HG-producing HT-1080-NT fibrosarcoma cells. HT-1080-NT fibrosarcoma viability, CellTiter-Glo ATP luminescence, 48 h. Potency, µM (series often up to 46.1 µM), most hits filed as cytotoxic. 360,000 tested, 1.6% active. AID 686970;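 further: NT is the 2HG producing partner of a matched IDH1 knockdown line; nearly all actives have a fitted effect of over 55% in size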
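Viability of the 2HG-overproducing fibrosarcoma line after 48 hours of compound exposure at 37 degrees C was determined by luminescence with CellTiter-Glo, and concentration-effect curves were then fitted and categorized.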
IL1B secr inh – inflammasome signaling inhibition, IL-1 beta readout; THP-1 LPS/ATP IL-1B secretion, AlphaLISA, 16 h; hits give low values; activity change, % at 57.5 µM; 360,000 tested, 4.7% active; AID 743279; in the data active means activity change below about -50%; inconclusive means mostly about -30% to -49%
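THP-1 cells pretreated 1 hr with compounds (up to 57.5 uM final), then stimulated with LPS (250 ng/mL final) plus ATP (1.25 mM final); secreted IL-1B measured by AlphaLISA after 16 hr, decreased signal indicating inhibition.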
TDP1 cell CPT – DT40-hTDP1 cell growth loss with CPT. chicken DT40 Tdp1-/-;hTDP1 cells + 20 nM CPT, ATP luminescence, 48 h. Potency, µM (series often up to 46.2 µM), actives largely listed as inhibitors. 420,000 tested, 12% active. AID 686979; further: nearly all actives have a fitted effect of over 55% in size
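Chicken DT40 Tdp1-/- cells complemented with human TDP1, 400 cells/well, exposed to compounds plus 20 nM camptothecin for at least 48 h at 37 C; viability read as ATP content by CellTiter-Glo luminescence.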
HT1080 IDH1KD tx – toxicity to HT-1080 IDH1 knockdown cells (counter line) | HT-1080 IDH1 knockdown viability, ATP luminescence, 48 h | Potency, µM (series often up to 46.1 µM), actives largely listed as cytotoxic | 360,000 tested, 2% active
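IDH1KD HT-1080 cells, 750/well, RPMI + 5% FBS; compound pinned after 2 h settling; 48 h, 37 °C; CellTiter-Glo luminescence; % activity normalised to DMSO and no-cell wells; curves fitted, classed by r2 and efficacy.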
Numbers stand for hits; [ ] = another dose, or the depositor's remark. In the library only some 19% were active in any assay of this set; here they are far more common. Unless noted, the call rests on the fitted dose curve; in most records, active means well fitted curve in the direction sought with a large enough effect; inconclusive means small, poorly fitted or top-dose-only effect, or another doubt; inactive means no such curve, though single readings can be large; an effect the other way counts as inactive or inconclusive.

What do the screens show for `COc1ccc(CCCc2n[nH]c(=S)n2C)cc1C`?
DT40 TDP1 no CPT: inactive; HT1080NT lethal: inactive; IL1B secr inh: inactive; TDP1 cell CPT: inactive; HT1080 IDH1KD tx: inactive

What do the screens show for `COC(=O)[C@@]12CCCCN1[C@H](c1ccc(-c3ccc(OC)cc3)cc1)[C@H]1C(=O)N(C)C(=O)[C@H]12`?
DT40 TDP1 no CPT: 9.2µM; HT1080NT lethal: inactive; IL1B secr inh: inactive; TDP1 cell CPT: 12µM; HT1080 IDH1KD tx: inactive

What do the screens show for `Cc1ccc(NC(=O)COC(=O)c2cccnc2Cl)cc1S(=O)(=O)N1CCOCC1`?
DT40 TDP1 no CPT: inactive; HT1080NT lethal: inactive; IL1B secr inh: inactive; TDP1 cell CPT: inactive; HT1080 IDH1KD tx: inactive

What do the screens show for `COc1cc(/C=N/Nc2nc(Nc3ccc(C)cc3)nc(-n3nc(C)cc3C)n2)cc(OC)c1OC`?
DT40 TDP1 no CPT: 2.9µM; HT1080NT lethal: 4.5µM; IL1B secr inh: inactive; TDP1 cell CPT: 4.6µM; HT1080 IDH1KD tx: 2.8µM

Results for CCOc1ccccc1C(=O)Nc1ccc2nc3c(c(Nc4ccc(OC)c(OC)c4)c2c1)CCCC3 ?
DT40 TDP1 no CPT: 5.2µM; TDP1 cell CPT: 4.1µM

Results for COc1cccc(C(=O)N(Cc2cc3cc4c(cc3nc2N(C)C)OCO4)CC2CCCO2)c1 (configuration not stated) ?
DT40 TDP1 no CPT: inactive; TDP1 cell CPT: inactive[9.04 µM]

How did O=C(NCc1cc(C(F)(F)F)cc(C(F)(F)F)c1)C1CC(c2ccccc2F)=NO1 (configuration not stated) do in these assays?
DT40 TDP1 no CPT: inconclusive; HT1080NT lethal: inactive; IL1B secr inh: inactive; TDP1 cell CPT: inconclusive; HT1080 IDH1KD tx: inactive

What do the screens show for `CCOc1cc(C=O)ccc1OS(=O)(=O)c1ccc(NC(C)=O)cc1`?
DT40 TDP1 no CPT: 18µM; HT1080NT lethal: inactive; IL1B secr inh: inactive; TDP1 cell CPT: inconclusive; HT1080 IDH1KD tx: inactive

How did COc1ccc(-c2csc(NC(=O)CN3C(=O)C4CC=CCC4C3=O)n2)cc1OC (configuration not stated) do in these assays?
DT40 TDP1 no CPT: 8.2µM; HT1080NT lethal: inactive; IL1B secr inh: inactive; TDP1 cell CPT: inconclusive; HT1080 IDH1KD tx: inactive

What do the screens show for `c1ccc(OCCNc2ccn3nc(-c4ccccc4)cc3n2)cc1`?
DT40 TDP1 no CPT: inconclusive; HT1080NT lethal: inactive; IL1B secr inh: inactive; TDP1 cell CPT: inconclusive; HT1080 IDH1KD tx: inactive

Results for Cc1[nH]c(=O)c(C#N)c2c1CSC(C)(C)C2 ?
DT40 TDP1 no CPT: inactive; HT1080NT lethal: inactive; IL1B secr inh: inactive; TDP1 cell CPT: inactive; HT1080 IDH1KD tx: inactive

Results for O=C(c1ccccc1SCc1ccc(F)cc1)N1CCOCC1 ?
DT40 TDP1 no CPT: inactive; HT1080NT lethal: inactive; IL1B secr inh: inactive; TDP1 cell CPT: inactive; HT1080 IDH1KD tx: inactive

How did CCc1cccc(C)c1NC(=S)N(CCN(C)C)C(C)c1ccco1 (configuration not stated) do in these assays?
DT40 TDP1 no CPT: inconclusive; HT1080NT lethal: inactive; IL1B secr inh: inactive; TDP1 cell CPT: 18µM; HT1080 IDH1KD tx: inactive

Results for COc1ccc2nc(SCC(=O)Nc3ccc4c(c3)OCCO4)[nH]c2c1 ?
DT40 TDP1 no CPT: inactive; HT1080NT lethal: inactive; IL1B secr inh: inactive; TDP1 cell CPT: inactive; HT1080 IDH1KD tx: inactive

How did Cc1cccc(Cn2c(=O)n(Cc3ccccc3)c(=O)c3sc4ccccc4c32)c1 do in these assays?
DT40 TDP1 no CPT: 23.1µM; TDP1 cell CPT: inconclusive

How did CC(C)(C)c1ccc(Cn2c(=O)cnc3ccccc32)cc1 do in these assays?
DT40 TDP1 no CPT: 16.4µM; HT1080NT lethal: 9.2µM; IL1B secr inh: inactive; TDP1 cell CPT: 16.4µM; HT1080 IDH1KD tx: 7.31µM

What do the screens show for `CCc1ccc2[nH]c(=O)c(CN(Cc3ccco3)Cc3nnnn3Cc3ccco3)cc2c1`?
DT40 TDP1 no CPT: 13µM; TDP1 cell CPT: inconclusive

How did CCOc1ccccc1N1CCN(C(=O)Cc2ccc(S(=O)(=O)N3CCOCC3)s2)CC1 do in these assays?
DT40 TDP1 no CPT: 21µM; HT1080NT lethal: inactive; IL1B secr inh: inactive; TDP1 cell CPT: inconclusive; HT1080 IDH1KD tx: inactive

What do the screens show for `Cc1ccccc1C(=O)N1CCCC(N2CCN(Cc3ccc4c(c3)OCO4)CC2)C1` (configuration not stated)?
DT40 TDP1 no CPT: inactive; HT1080NT lethal: inactive; IL1B secr inh: inactive; TDP1 cell CPT: inconclusive; HT1080 IDH1KD tx: inactive

From PubChem BioAssay
